PubChem BioAssay
Results filed as inconclusive are left out. The source made the active and inactive calls.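 Rule for the calls, unless noted: active = compounds that lower survival of HCT116 colon cancer cells in the luminescence readout, no numeric limit stated; inactive = the rest.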 Starred links: 1 amine or outer side, 2 acyl side, 3 side chain; linkers in the order of their positions; H or OH if unused. Positions of bridges follow the written chain, without caps; N, C: chain ends. Non-standard residues stand in square brackets, D forms with d. Residues, ends and D or L forms follow the SMILES beside them. Chains are numbered I, II in the order given. Actinocin(9to1) = Cc1c2oc3c(C)ccc(C(=O)[*:1])c3nc-2c(C(=O)[*:2])c(N)c1=O; NMeV = CN[C@H](C(=O)O)C(C)C; Sar = CNCC(=O)O

Legend:
[1] = stimulators of insulin release from INS-1E, primary screen, cell-based, 5 mM glucose, NPC library (AID 1117329;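 active = compound raises insulin release from rat beta cells at 5 mM glucose, no numeric limit stated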); conditions: rat INS-1E insulin secretion, at 10 µM, stronger effect = higher value
[2] = growth inhibition of GSK3B-pretreated HCT116 cells – cell-based, CellTiter-Glo, 0.2 to 20 µM (AID 1117336;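 active = compounds lowering colon cancer cell viability after pretreatment blocking the GSK3B kinase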); conditions: HCT116 viability after GSK3B inhibitor, at 20 µM, stronger effect = higher value
[3] = inhibition of endothelial tube formation, primary screen, imaging, VEGF stimulated, CD31 staining, tube area, NPC library (AID 1117340;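 active = compound that reduces growth-factor-driven endothelial tube area in a mixed cell culture, no cutoff stated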); conditions: VEGF-stimulated ADSC/ECFC co-culture, at 10 µM, stronger effect = higher value
[4] = GLP1 release stimulators, primary, NCI-H716, NPC library (AID 1117341;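 active = compound raises GLP1 secretion from the human gut endocrine cells, with no numeric limit stated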); conditions: NCI-H716 cells, at 10 µM, stronger effect = higher value
[5] = HCT116 colon cancer cell growth inhibition, primary screen, CellTiter-Glo luminescence, NPC library (AID 1117342); conditions: at 20 µM (top of the series)
[6] = reduced SW480 viability measured with CellTiter-Glo, NPC library, primary (AID 1117343;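 active = compounds that lower viability of the colon cancer cells in the luminescence readout, with no numeric limit stated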); conditions: CellTiter-Glo luminescence; at 20 µM (top of the series)
[7] = NPC library primary testing for decreased DLD-1 cell viability via CellTiter-Glo (AID 1117346;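 active = compounds that lower survival of DLD-1 colon cancer cells in the luminescence readout, no cutoff given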); conditions: DLD-1 viability, CellTiter-Glo luminescence; at 20 µM (top of the series)
[8] = molecular target: 6-phosphogluconate dehydrogenase, decarboxylating (Homo sapiens) (UniProt P52209); assay: inhibition of human phosphogluconate dehydrogenase – biochemical, recombinant enzyme, NADPH absorbance, primary screen (AID 1159550;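 active = at least 20% inhibition of 6-phosphogluconate dehydrogenase activity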); conditions: recombinant 6PGD, NADPH absorbance 341 nm; at 10 µM; stronger effect = higher value
Chain of 6-phosphogluconate dehydrogenase, decarboxylating (Homo sapiens) (P52209 whole entry, looked up): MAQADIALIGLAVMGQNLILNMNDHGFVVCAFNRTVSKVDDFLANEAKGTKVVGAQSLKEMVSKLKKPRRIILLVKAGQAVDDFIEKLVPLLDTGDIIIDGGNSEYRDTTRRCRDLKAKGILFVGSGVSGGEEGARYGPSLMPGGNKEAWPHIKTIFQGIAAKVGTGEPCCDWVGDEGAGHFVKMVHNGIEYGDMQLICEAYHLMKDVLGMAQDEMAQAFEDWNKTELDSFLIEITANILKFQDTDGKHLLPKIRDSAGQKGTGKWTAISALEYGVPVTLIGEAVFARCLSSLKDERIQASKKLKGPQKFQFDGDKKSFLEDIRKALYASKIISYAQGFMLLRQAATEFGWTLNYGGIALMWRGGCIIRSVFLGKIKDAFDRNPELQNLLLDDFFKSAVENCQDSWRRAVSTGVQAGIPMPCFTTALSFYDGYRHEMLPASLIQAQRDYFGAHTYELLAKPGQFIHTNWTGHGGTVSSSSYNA

[9] = modulation of C. elegans fzo-1 (AID 1259413; call rule not given here;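 note: fzo-1 mutant C. elegans worms in liquid wells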); conditions: C. elegans fzo-1 modulator screen, mean read-out; stronger effect = higher value
[10] = EMT-state selective cytotoxicity in co-culture – imaging, PC-3E GFP, TEM4-18 mCherry, primary screen (AID 1345086;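 active = compounds killing one labelled cell type while sparing the other, by normalised counts and ratio limits, not self-fluorescent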;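 for all read-outs here: cells exposed to compound for 72 h before imaging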;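 for red/green cell ratio (normalised): normalised mesenchymal count divided by normalised epithelial count so high means epithelial killing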); conditions: PC-3E GFP / TEM4-18 mCherry co-culture, imaging cell counts, at 1 µM; for red/green cell ratio (normalised): actives lie on both sides, counts scaled to control wells, 1 = unselective
[11] = viability loss in pontine glioma line – cell-based, SU-DIPG-XIII, MIPE4.0, CellTiter-Glo, qHTS, dose response (AID 1347061; cut-off not given, nearly all actives have AC50 up to about 37 µM;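 note: cells exposed to compound for 48 hours before readout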); conditions: CellTiter-Glo ATP luminescence
[12] = viability loss in pontine glioma line – cell-based, JHH-DIPG-1, MIPE4.0, CellTiter-Glo, qHTS, dose response (AID 1347062; cut-off not given, nearly all actives have AC50 up to about 27 µM;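 for AC50: cells exposed to compound for two days before readout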); conditions: JHH-DIPG-1 viability, CellTiter-Glo ATP luminescence
[13] = viability loss in pontine glioma line – cell-based, SU-DIPG-IV, MIPE4.0, CellTiter-Glo, qHTS, dose response (AID 1347063; cut-off not given, nearly all actives have AC50 up to about 30 µM;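 note: compound exposure lasted 48 hours before the viability readout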); conditions: CellTiter-Glo ATP luminescence
[14] = viability loss in pontine glioma line – cell-based, SU-DIPG-XVII, MIPE5.0, CellTiter-Glo, qHTS, dose response (AID 1347060; cut-off not given, nearly all actives have AC50 up to about 26 µM;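 note: cells exposed to compound for 48 hours before viability readout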); conditions: CellTiter-Glo ATP luminescence
[15] = viability loss in pontine glioma line – cell-based, SU-DIPG-XIII, MIPE5.0, CellTiter-Glo, qHTS, dose response (AID 1347064; cut-off not given, nearly all actives have AC50 up to about 23 µM;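 note: cells exposed to compound for 48 hours before the viability read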); conditions: CellTiter-Glo ATP luminescence
[16] = measured here: epithelial PC-3E GFP cell survival
[17] = measured here: mesenchymal TEM4-18 mCherry cell survival

Cc1ncc([N+](=O)[O-])n1CCO
inactive: insulin secretion stimulation [1] -1.4% | tube area decrease [3] -14.9% | GLP1 secretion stimulation [4] -0.3% | inhibition of viability [5] 18.5% | inhibition [8] -20.7% | mean signal [9] 239 | red/green cell ratio (normalised) [10] 1.23 | outcome [11] | outcome [12] | outcome [13]
1.13: normalised cell number [10, 17]
0.93: normalised cell number [10, 16]
active: viability decrease [2] 55.6% | viability decrease (inhibition) [6] 75.1% | viability decrease (inhibition) [7] 55%

CCN1CCCC(OC(=O)C(c2ccccc2)c2ccccc2)C1 (configuration not stated)
inactive: viability decrease [2] 3.4% | tube area decrease [3] 18.5% | GLP1 secretion stimulation [4] 1.3% | viability decrease (inhibition) [7] 46.5% | inhibition [8] -9.18% | red/green cell ratio (normalised) [10] 1.28
0.93: normalised cell number [10, 16]
active: insulin secretion stimulation [1] 133% | inhibition of viability [5] 68.8% | viability decrease (inhibition) [6] 71.6%
1.19: normalised cell number [10, 17]

O=C(O)c1ccc(S(=O)(=O)N(Cl)Cl)cc1
1.08: normalised cell number [10, 17]
1.13: normalised cell number [10, 16]
inactive: insulin secretion stimulation [1] 1.2% | viability decrease [2] -8.9% | tube area decrease [3] -29.4% | GLP1 secretion stimulation [4] 0% | inhibition of viability [5] 8.13% | viability decrease (inhibition) [6] 16.9% | viability decrease (inhibition) [7] -6.9% | inhibition [8] 13.4% | red/green cell ratio (normalised) [10] 0.95

Oc1c(Br)cc(Br)c2cccnc12
inactive: insulin secretion stimulation [1] 2.4% | GLP1 secretion stimulation [4] 4.3% | inhibition [8] 4.35%
active: viability decrease [2] 113% | tube area decrease [3] 108% | inhibition of viability [5] 96.7% | viability decrease (inhibition) [6] 153% | viability decrease (inhibition) [7] 99.7%

CCN(CC)CCOc1ccc(/C(=C(\Cl)c2ccccc2)c2ccccc2)cc1
inactive: insulin secretion stimulation [1] 3.6% | inhibition [8] -19.7% | mean signal [9] 199 | red/green cell ratio (normalised) [10] 1.05
active: viability decrease [2] 102% | tube area decrease [3] 110% | GLP1 secretion stimulation [4] 22.8% | inhibition of viability [5] 102% | viability decrease (inhibition) [6] 124% | viability decrease (inhibition) [7] 103% | AC50 [14] 8.33 µM | AC50 [15] 11.8 µM
1.43: normalised cell number [10, 16]
1.5: normalised cell number [10, 17]

CCN(CCCCOC(=O)c1ccc(OC)c(OC)c1)C(C)Cc1ccc(OC)cc1 (configuration not stated)
0.97: normalised cell number [10, 17]
0.88: normalised cell number [10, 16]
active: insulin secretion stimulation [1] 49.6%
inactive: viability decrease [2] -125% | tube area decrease [3] 23.2% | GLP1 secretion stimulation [4] 0.3% | inhibition of viability [5] 26.7% | viability decrease (inhibition) [6] 20% | viability decrease (inhibition) [7] 8% | inhibition [8] -12.1% | red/green cell ratio (normalised) [10] 1.1

CC1(C)O[C@@H]2C[C@H]3[C@@H]4C[C@H](F)C5=CC(=O)CC[C@]5(C)[C@H]4[C@@H](O)C[C@]3(C)[C@]2(C(=O)CO)O1
inactive: insulin secretion stimulation [1] 6.1% | viability decrease [2] 0.8% | tube area decrease [3] -40.9% | GLP1 secretion stimulation [4] 1.2% | inhibition of viability [5] 0.1% | viability decrease (inhibition) [6] -2.1% | viability decrease (inhibition) [7] -16.6% | inhibition [8] 8.44%

CCN(CC)C(C)CN1c2ccccc2Sc2ccccc21 (configuration not stated)
0.92: normalised cell number [10, 17]
inactive: viability decrease [2] -28.5% | tube area decrease [3] 25% | GLP1 secretion stimulation [4] 4.8% | inhibition [8] -5.57% | red/green cell ratio (normalised) [10] 0.85
active: insulin secretion stimulation [1] 7.3% | inhibition of viability [5] 69.2% | viability decrease (inhibition) [6] 109% | viability decrease (inhibition) [7] 76.9%
1.09: normalised cell number [10, 16]

Nc1ncnc2c1ncn2[C@@H]1O[C@H](COP(=O)(O)O)[C@@H](O)[C@H]1O
inactive: insulin secretion stimulation [1] 0.05% | viability decrease [2] -14.7% | tube area decrease [3] -5.6% | GLP1 secretion stimulation [4] 4% | inhibition of viability [5] -14.3% | viability decrease (inhibition) [7] -4.1% | inhibition [8] -8.33%
active: viability decrease (inhibition) [6] 73.2%

CN1CCN(CCCN2c3ccccc3Sc3ccc(Cl)cc32)CC1
0.97: normalised cell number [10, 16]
1.16: normalised cell number [10, 17]
inactive: insulin secretion stimulation [1] 3.6% | viability decrease [2] 13% | GLP1 secretion stimulation [4] 17.2% | inhibition [8] 5.8% | mean signal [9] 253 | red/green cell ratio (normalised) [10] 1.2
active: tube area decrease [3] 47.3% | inhibition of viability [5] 86% | viability decrease (inhibition) [6] 137% | viability decrease (inhibition) [7] 94.4% | AC50 [11] 0.0105 µM | AC50 [12] 7.43 µM | AC50 [13] 10.5 µM

O=c1[nH]cnc2nc[nH]c12
1.18: normalised cell number [10, 17]
0.95: normalised cell number [10, 16]
inactive: insulin secretion stimulation [1] 0.7% | viability decrease [2] -11% | tube area decrease [3] -3.2% | GLP1 secretion stimulation [4] 0.7% | inhibition of viability [5] -26.8% | viability decrease (inhibition) [6] -73% | viability decrease (inhibition) [7] -26.4% | inhibition [8] 4.21% | red/green cell ratio (normalised) [10] 1.25

Cc1c2oc3c(C)ccc(C(=O)N[C@@H]4C(=O)N[C@H](C(C)C)C(=O)N5CCC[C@H]5C(=O)N(C)CC(=O)N(C)[C@@H](C(C)C)C(=O)O[C@@H]4C)c3nc-2c(C(=O)N[C@@H]2C(=O)N[C@H](C(C)C)C(=O)N3CCC[C@H]3C(=O)N(C)CC(=O)N(C)[C@@H](C(C)C)C(=O)O[C@@H]2C)c(N)c1=O (I: T[dV]P[Sar][NMeV] / II: T[dV]P[Sar][NMeV]; ester I:1-I:C, II:1-II:C; linker I:N-II:N via Actinocin(9to1))
active: viability decrease [2] -75.8% | tube area decrease [3] 110% | inhibition of viability [5] 37.8% | viability decrease (inhibition) [6] 70.6% | viability decrease (inhibition) [7] 69.3%
inactive: insulin secretion stimulation [1] 1% | GLP1 secretion stimulation [4] 1.9% | inhibition [8] -6.87% | mean signal [9] 256

NC(Cc1ccc(Cl)cc1)C(=O)O (configuration not stated)
0.99: normalised cell number [10, 16]
1.12: normalised cell number [10, 17]
inactive: insulin secretion stimulation [1] -1.3% | viability decrease [2] -0.7% | tube area decrease [3] -8.9% | GLP1 secretion stimulation [4] 0.5% | inhibition of viability [5] -7.8% | viability decrease (inhibition) [6] 13.2% | viability decrease (inhibition) [7] -6.55% | inhibition [8] 5.29% | red/green cell ratio (normalised) [10] 1.13

O=C(Cn1ccnc1[N+](=O)[O-])NCCO
inactive: insulin secretion stimulation [1] 2.3% | viability decrease [2] -1.8% | tube area decrease [3] 2.6% | GLP1 secretion stimulation [4] -2.9% | inhibition of viability [5] 19.2% | viability decrease (inhibition) [6] 6.3% | viability decrease (inhibition) [7] -0.6% | inhibition [8] -6.85%

CC(C(=O)O)c1ccc(C(=O)c2cccs2)cc1 (configuration not stated)
0.96: normalised cell number [10, 16]
1.02: normalised cell number [10, 17]
inactive: insulin secretion stimulation [1] 1.8% | viability decrease [2] -5.4% | tube area decrease [3] -3.5% | GLP1 secretion stimulation [4] -3.9% | inhibition of viability [5] 0.8% | viability decrease (inhibition) [6] -1.2% | viability decrease (inhibition) [7] 0% | inhibition [8] -2.86% | red/green cell ratio (normalised) [10] 1.06
